Assay results from PubChem BioAssay (EPA / NIEHS).
Calls of active or inactive are those of the source. How the source made its calls: active means hit-call score of the fitted dose curve at least 0.9, where 1 is the maximum; inactive means score below 0.9.

Experiment: Tanguay_ZF_120hpf_MUSC: Oregon State University Tanguay Lab 120 Hour Post-fertilization zebrafish Assay for Muscle Malformation (AID 2284401)
Summary of the method: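 Scored as a binary brightfield endpoint at 120 hpf, fitted versus DMSO. Single dechorionated wild-type (Tropical 5D) zebrafish embryos per well, statically exposed at 28C from 6 hpf onward with final DMSO 0.64%.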

| Compound | outcome |
| --- | --- |
| O=C(O)C(F)(F)C(F)(F)C(F)(F)C(F)(F)C(=O)O | inactive |
| O=C(O)C(F)(F)C(F)(F)C(F)(F)C(F)(F)C(F)(F)C(F)(F)C(F)(F)C(F)(F)C(F)(F)C(F)F | inactive |
